SMILES strings stand for the structures. Results filed as inconclusive are left out. Values without a mark were called inactive. Calls come from the whole dose curve; as a rule, active = well fitted inhibition curve with a large enough effect; inconclusive = small, poorly fitted or top-dose-only effect; inactive = flat fitted curve, though single readings scatter.
% is set by controls: 0 for no effect and ±100 for the full control effect.

Calcium and integrin-binding protein 1 (Homo sapiens), sequence (Q99828 whole entry, looked up): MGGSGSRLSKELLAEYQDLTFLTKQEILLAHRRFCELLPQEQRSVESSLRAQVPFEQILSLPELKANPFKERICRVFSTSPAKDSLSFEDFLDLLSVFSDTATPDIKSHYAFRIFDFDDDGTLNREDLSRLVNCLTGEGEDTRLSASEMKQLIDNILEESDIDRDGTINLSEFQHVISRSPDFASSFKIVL

This assay concerns the target Calcium and integrin-binding protein 1 (Homo sapiens) (UniProt Q99828). The assay can be described thus: Primary qHTS for Identification of Calcium Integrin Binding Protein 1 (CIB1) Competitor (AID 1508620).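 Note: GST tagged CIB1 binding a fluorescein labelled alphaIIb integrin peptide tracer; top concentration of the series differs between compounds.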 The settings on record: CIB1-GST / FITC-alphaIIb peptide fluorescence polarization; series mostly up to 114 µM; activity change, negative = inhibition: at the top concentration. In outline:
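CIB1-GST (1 uM final) and compound incubated 15 min at room temperature before adding FITC-alphaIIb peptide tracer (100 nM final). Competition for binding read by fluorescence polarization (ex 480, em 540) after another 15 min at room temperature.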
For orientation: Quantitative high-throughput screening tests each substance at several concentrations.
For `Cc1nn2c(=O)cc(N3CCNCC3)nc2s1`, the “activity change, negative = inhibition” value is 5.27%. With `CN1CCN(c2cnc3c(O)ccc(C(=O)O)c3c2)CC1`, the “activity change, negative = inhibition” value was -5.74%.

On to `Cc1cc(-c2nnc3n2CCCCC3)c(C)n1-c1cccnc1`, for which the “activity change, negative = inhibition” value is -1.28%. In the case of `S=P(c1ccccc1)(c1ccccc1)c1c[n+](Cc2ccccc2)c2ccccn12`, the “activity change, negative = inhibition” value was 2.55%. For the compound `Cc1[nH]c2ccccc2c1P(=S)(c1ccccc1)c1ccccc1`, the “activity change, negative = inhibition” value was -3.73%. For the compound `COc1cccc(CNc2ccc(S(=O)(=O)Nc3ccc4ccccc4c3)cc2)c1O`, the “activity change, negative = inhibition” value is -1.53%.

Consider `CCOc1ccc(CCNC(=O)c2cc3ccccc3n2CCN2CCOCC2)cc1OCC`, for which the “activity change, negative = inhibition” value was 0.329%. Consider `CCc1nn2c(=O)c(F)c(N3CCNCC3)nc2s1`, for which the “activity change, negative = inhibition” value is -1.11%.

Regarding `CN1CC[C@@]2(C)c3cc(O)ccc3N(C)C2O1` (stereo not given in full), the “activity change, negative = inhibition” value is -5.62%. On to `CCOc1ccc(CCNC(=O)c2cc3ccncc3n2Cc2cccc(C)c2)cc1OCC`, for which the “activity change, negative = inhibition” value was -11.1%. With `CC(=O)Nc1ncc(S(=O)(=O)N2CCOCC2)s1`, the “activity change, negative = inhibition” value was -2.24%. Take `Cc1cc(C)c(OP(=O)(OCc2c(-c3ccccc3)no[n+]2[O-])Oc2c(C)cc(C)cc2C)c(C)c1`: the “activity change, negative = inhibition” value was -0.176%. Turning to `O=S(=O)(Nc1cccc2ccncc12)c1ccc(NCc2cccc(Cl)c2O)cc1`, the “activity change, negative = inhibition” value is 0.908%. Turning to `Oc1cccc2cc(N3CCNCC3)cnc12`, the “activity change, negative = inhibition” value was -9.6%. In the case of `CCOc1ccc(CCNC(=O)c2cc3sccc3n2Cc2ccc(F)cc2F)cc1OCC`, the “activity change, negative = inhibition” value was 1.8%. Then `CCOc1ccc(CCNC(=O)c2cc3ccncc3n2Cc2cccc(C)n2)cc1OCC`, with 0.567%. `CCOc1ccc(CCNC(=O)c2cc3cnccc3n2Cc2cccc(C)c2)cc1OCC`: the “activity change, negative = inhibition” value is -6.43%.

Regarding `Cc1cccc(C)c1OP(=O)(OCc1c(-c2ccccc2)no[n+]1[O-])Oc1c(C)cccc1C`, the “activity change, negative = inhibition” value was -2.01%. As for `CCOc1ccc(CCNC(=O)c2ccc(C(=O)c3ccccc3)cc2)cc1OCC`, the “activity change, negative = inhibition” value is 0.0498%. Then `CCOC(=O)C1CCN(C(=O)C2(NC(=O)Nc3ccccc3Cl)CCCC2)CC1`, with 3.2% [at 57.7 µM]; and `CCOc1ccc(CCNC(=O)c2cc3ccccc3n2Cc2cccc(C)c2)cc1OCC`, with -1.3%. Take `Cc1cccc2nc(NC3=NC(c4[nH]ncc4Cl)C4=C(CCCC4=O)N3)oc12` (stereo not given): the “activity change, negative = inhibition” value is -1.05%. To `Cn1cc(Cl)c(C2N=C(Nc3nc4ccccc4o3)NC3=C2C(=O)CCC3)n1` (stereo not given) belongs -18.4%; to `O=C(O)c1ccc(O)c2ncc(N3CCCNCC3)cc12`, -3.83%. On to `CCc1nn2c(=O)cc(N3CCN(C)CC3)nc2s1`, for which the “activity change, negative = inhibition” value was -4.59%. Regarding `COc1cccc(CNc2ccc(S(=O)(=O)Nc3nc(C)c(C)s3)cc2)c1O`, the “activity change, negative = inhibition” value was -23.1%. On to `S=P(c1ccccc1)(c1ccccc1)c1c(-c2ccccc2)[nH]c2ccccc12`, for which the “activity change, negative = inhibition” value was -1.4%. As for `Cc1nc2ccccn2c1P(=S)(c1ccccc1)c1ccccc1`, the “activity change, negative = inhibition” value is 0.334%. As for `CCOc1ccc(CCNC(=O)c2ccc(Oc3ccccc3)cc2)cc1OCC`, the “activity change, negative = inhibition” value was 0.211%. Turning to `COc1cccc(CNc2ccc(S(=O)(=O)Nc3nccs3)cc2)c1OC`, the “activity change, negative = inhibition” value was -0.418%. In the case of `O=C(Nc1ncc(Cc2ccc(C(F)(F)F)cc2)s1)c1cnc(-c2ccccc2)o1`, the “activity change, negative = inhibition” value was -5.08%.

With `O=S(=O)(Nc1ccc(-c2ccccc2)cc1)c1ccc(NCc2cccc(Cl)c2O)cc1`, the “activity change, negative = inhibition” value was -1.82%. As for `CCc1nn2c(=O)c(C)c(N3CCNCC3)nc2s1`, the “activity change, negative = inhibition” value is -4.71%. Turning to `N#Cc1ccc(NC(=O)Nc2nnc(-c3ccncc3)s2)cc1C(F)(F)F`, the “activity change, negative = inhibition” value was 5.87%. As to `CCOc1ccc(CCNC(=O)c2cc3cnccc3n2Cc2cccc(C)n2)cc1OCC`, the “activity change, negative = inhibition” value is -4.17%.

On to `N#Cc1c(-c2cccc(-c3no[n+]([O-])c3C#N)c2)no[n+]1[O-]`, for which the “activity change, negative = inhibition” value is -4.22%. To `Cn1cc(P(=S)(c2ccccc2)c2ccccc2)c2ccccc21` belongs 1.42%. Then `Cc1cc(-c2nnc3n2CCCCC3)c(C)n1-c1ccc(C(C)(C)C)cc1`, with 2.97%. As to `S=P(c1ccccc1)(c1ccccc1)c1c[nH]c2ccccc12`, the “activity change, negative = inhibition” value is -1.68%.

On to `CCOc1ccc(CCNC(=O)c2cc3cccnc3n2Cc2cccc(C)c2)cc1OCC`, for which the “activity change, negative = inhibition” value is -0.53%.
